Assay outcomes deposited in PubChem by National Center for Advancing Translational Sciences (NCATS).
Sm TGR inh = qHTS Assay for the Inhibitors of Schistosoma Mansoni Peroxiredoxins; Schistosoma mansoni thioredoxin glutathione reductase (TGR), Q962Y6; purified TGR, DTNB reduction, TNB absorbance 405 nm; Potency, µM (doses to about 114 µM), hits mostly inhibitors; 3% of 360,000 active; AID 485364, 2010; active = well fitted inhibition curve with a large enough effect; inconclusive = small, poorly fitted or top-dose-only effect; inactive = no such curve, though single readings can be large or run the other way; note: nearly all actives have a fitted effect of over 60% in size
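Kinetic colorimetric format: TGR-catalysed, NADPH-driven DTNB reduction monitored via TNB absorbance. Enzyme dispensed at 20 nM; compound exposure 15 min at room temperature before reaction start.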
FMDV inh = High Throughput Screening for Foot and Mouth Disease Virus Antivirals | FMDV antiviral cell-based qHTS | Potency, µM (series often up to 57.9 µM), hits mostly inhibitors | 1.2% of 410,000 active | AID 1159524, 2015; calls by dose curve; tested in HEK293T cells; note: read-out not given here; nearly all actives have a fitted effect of over 45% in size
CHX counter = Cycloheximide Counterscreen for Small Molecule Inhibitors of Shiga Toxin; cell reporter, cycloheximide protein synthesis inhibition counterscreen; max response, %; 12% of 300,000 active; AID 2314, 2010; in the data active = max response mostly above about 13%, no sharp cut-off; inactive = mostly below about 14%; note: read at 38.3 µM for the half of the compounds with a filed dose
Shiga toxin inh = A qHTS for Small Molecule Inhibitors of Shiga Toxin; 9.2% of 290,000 active; inhibition, % at 38.7 µM; Vero cells, Shiga toxin protein synthesis inhibition reporter; in the data active = inhibition mostly above about 28%, no sharp cut-off; inactive = mostly below about 43%
Each line names hits and unclear results; the compound was inactive in the other large screens. A selection: hits, their analogues and other compounds. The true share with any hit is near 12%.

Brc1ccc(-c2nnc(-c3ccco3)o2)cc1	CHX counter 47, Shiga toxin inh 73
COc1ccc(C(c2nnnn2-c2ccc3c(c2)OCCO3)N2CCC(n3c(=O)[nH]c4ccccc43)CC2)cc1 (centres undefined)	none (no result: Sm TGR inh, CHX counter, Shiga toxin inh)
CCOC(=O)C1(Cc2cccc(Cl)c2)CCCN(C(=O)C2CC2)C1 (centres undefined)	CHX counter 14
Cc1nnc2sc(SCC(=O)N3CCc4ccccc43)nn2c1=O	none (no result: Sm TGR inh, CHX counter, Shiga toxin inh)
Cc1onc(-c2ccccc2)c1C(=O)O/N=C(\N)c1ccc([N+](=O)[O-])o1	Sm TGR inh inconclusive, FMDV inh inconclusive
N#Cc1ccsc1NC(=O)COC(=O)c1ccc(NC(N)=O)cc1	CHX counter 41, Shiga toxin inh 92
O=C(Nc1cc(C(F)(F)F)ccc1Cl)c1cc(S(=O)(=O)NCc2ccccc2)ccc1F	none (no result: CHX counter, Shiga toxin inh)
COC(=O)C1CCN(c2nc(CN(C)C3CCOC3)nc3cc(OC)c(OC)cc23)CC1 (centres undefined)	none (no result: Sm TGR inh, CHX counter, Shiga toxin inh)
NCCCC[C@H](NC(=O)[C@H](CS)NC(=O)[C@@H](N)Cc1cnc[nH]1)C(=O)N[C@@H](Cc1ccccc1)C(=O)N[C@@H](Cc1c[nH]c2ccccc12)C(=O)N[C@@H](Cc1c[nH]c2ccccc12)C(=O)O	none (no result: Sm TGR inh, FMDV inh)
O=C(/C=C/c1ccccc1)c1c(O)n(CCc2ccccc2)c(=O)[nH]c1=O	FMDV inh 12.6µM
CNC(=S)Nc1cccc([N+](=O)[O-])c1	Sm TGR inh inconclusive
CCc1nn(C(C)C(=O)NCCN2CCCCCC2)c(=O)c2cc3occc3n12 (centres undefined)	none
Cn1c(=O)c2c(-c3ccc(Br)cc3)n(CCc3ccccc3)cc2n(C)c1=O	none (no result: CHX counter, Shiga toxin inh)
Cc1nnsc1Sc1ccccc1	none
COc1ccccc1/C=C1/SC(=S)N(C(C)C(=O)NC2C=CS(=O)(=O)C2)C1=O (centres undefined)	FMDV inh inconclusive, CHX counter 19
CCOC(=O)c1cc(-c2ccc(OC)cc2)n(CCC(=O)NC2CCCCC2)c1C	none (no result: CHX counter, Shiga toxin inh)
COCCn1c(=NC(=O)CCS(=O)(=O)c2ccccc2)sc2cc(C)ccc21	Sm TGR inh 35.5µM
CCOc1cccc(NC(=O)C2CC(=O)N(C)C(=Nc3ccc(F)cc3)S2)c1 (centres undefined)	none (no result: CHX counter, Shiga toxin inh)
CCCN1C(=O)/C(=C/c2ccc(C)s2)SC1=Nc1ccc(OC)cc1	none
CCOc1ccc(NC(=O)C(=O)c2cc(C)n(-c3cc(C)cc(C)c3)c2C)cc1	none (no result: CHX counter, Shiga toxin inh)
CC(=O)c1ccc(N2Cc3ccccc3C2=NC(=O)c2cccs2)cc1	CHX counter 26, Shiga toxin inh 60
O=C(CCN1C(=O)c2ccccc2C1=O)N1CCCCCC1	CHX counter 13
COc1ccc(-c2cc(-c3ccc(OC)c(OC)c3)n[nH]2)c(O)c1	CHX counter 71, Shiga toxin inh 97
CC(/C=N/NC(=O)c1cnccn1)=C\c1ccco1	Sm TGR inh 28µM, CHX counter 32
COc1ccccc1Oc1ccc(N/C=C/C(=O)C(C)(C)C)cc1	none (no result: Sm TGR inh)
COc1cc(Cl)c(NC(=O)CN2C(=O)c3cccnc3Sc3ccccc32)c(OC)c1	none (no result: CHX counter, Shiga toxin inh)
CNC(=O)c1cc2c(ccc3ccccc32)o1	CHX counter 33, Shiga toxin inh 81 (no result: Sm TGR inh)
CCOC(=O)c1ccc(NC(=O)c2ccccc2)cc1	CHX counter 48.7, Shiga toxin inh 81.4 (no result: FMDV inh)
CN(C)S(=O)(=O)Oc1cc(Cl)ccc1C(=O)Nc1ccc(F)cc1F	CHX counter 34.9
CCOC(=O)c1ccc(NC(=O)c2nc(SC(C)C)ncc2Cl)cc1	none (no result: CHX counter, Shiga toxin inh)
CCOC(=O)c1nnc2c(-c3ccc(Cl)cc3)c(C)nn2c1N	none (no result: CHX counter, Shiga toxin inh)
CCCCN(C)CCNC(=O)c1c2c(nc3ccccc13)C(=O)N(C1CCCCC1)C2	none (no result: CHX counter, Shiga toxin inh)
COc1cc(OC)cc(C(=O)N2CCCc3ccccc32)c1	CHX counter 24 (no result: FMDV inh)
COc1ccc(C(=O)NCc2ccc3c(c2)CCN3C(=O)c2ccc(Cl)cc2)c(OC)c1	none (no result: CHX counter, Shiga toxin inh)
COc1ccc(C(C)=O)cc1COC(=O)CNC(=O)c1ccc(Cl)cc1	Sm TGR inh 3.16µM
COc1ccccc1NC(=O)C1=C(C)Nc2nc3ccccc3n2C1c1ccccc1Cl (centres undefined)	FMDV inh inconclusive (no result: CHX counter, Shiga toxin inh)
Cc1ccc(SCC(=O)NCC(C)C)cc1	Shiga toxin inh 44.0
CCOc1ccc(CCNC(=O)CCSCc2ccc(Cl)cc2)cc1OCC	none (no result: CHX counter, Shiga toxin inh)
Cn1nnnc1SCCCNCc1cccc(OCc2ccc(F)cc2)c1	none (no result: CHX counter, Shiga toxin inh)
Cc1ccc(-c2nnc3ccc(SCC(=O)NCc4ccco4)nn23)cc1	Sm TGR inh 50.1µM
COc1ccc(NC(=S)Nc2cccc(S(=O)(=O)N3CCCCC3)c2)cc1	Sm TGR inh 35µM
COc1ccc(NC(=S)N=Nc2c(O)[nH]c3ccccc23)cc1	none
C[C@H](O)C(N)C(=O)O (some centres undefined)	none (no result: Sm TGR inh, FMDV inh)
CNC(=S)Nc1cccc(C(=O)OC)c1	Sm TGR inh 31.6µM
Cc1cc(SCc2ccccc2C)nc(=O)[nH]1	none
O=C(Cn1c(-c2cccs2)cc2ccccc21)N1CCN(c2ccc(F)cc2)CC1	none (no result: CHX counter, Shiga toxin inh)
O=c1sc2ccccc2n1CCCOc1ccccc1	CHX counter 42.3, Shiga toxin inh 118.7
Cc1c(Cl)cccc1NC(=O)CSc1nc(=O)[nH]c2c1CCCC2	none (no result: CHX counter, Shiga toxin inh)
COc1cc(O)c2c(=O)c3c(OC)c(O)ccc3oc2c1	CHX counter 37.0, Shiga toxin inh 56.3
Cn1nc(-c2ccc(C(=O)O)cc2)c2ccccc2c1=O	none
Cc1noc(/C=C/Nc2ccc(F)cc2F)c1[N+](=O)[O-]	CHX counter 53.1, Shiga toxin inh 141.0
COc1ccc(-c2coc3cc(OC(=O)N4CCOCC4)ccc3c2=O)cc1	FMDV inh inconclusive, CHX counter 26, Shiga toxin inh 31
C#CCSc1nnc(-c2ccccc2)c(=O)[nH]1	none
CC(=O)c1ccc(NC(=S)NC(=O)/C=C/c2ccc(F)cc2)cc1	CHX counter 19.8
COC(=O)c1ccc(CSc2nnc(-c3c[nH]c4ccccc34)n2-c2ccccc2)cc1	CHX counter 18, Shiga toxin inh active
COc1ccc(-c2nc(SCCOc3cc(C)ccc3C(C)C)n3[nH]c(=O)cc3n2)cc1	FMDV inh inconclusive (no result: CHX counter, Shiga toxin inh)
CCOCCCNC(=O)CS(=O)(=O)Cc1nc(-c2cccc(OC)c2)oc1C	Sm TGR inh 45µM
O=[N+]([O-])c1cc(-c2cnc3ccccc3n2)ccc1Cl	none
CN(C)c1ccc(NC(=O)CSc2nnc(C3CCCCC3)n2N)cc1	CHX counter 23.9, Shiga toxin inh 30.8
COc1ccc(-n2cc(C(=O)NCCc3ccc(C)cc3)c3ccccc3c2=O)cc1	none (no result: CHX counter, Shiga toxin inh)
Cc1cc(NC(=O)c2ccc3c(c2)OCCO3)no1	none
CN1CCN(c2ccc(-c3nc(-c4ccccc4)no3)cc2[N+](=O)[O-])CC1	none (no result: CHX counter, Shiga toxin inh)
Cc1cc(C)nc(Nc2ccc(F)cc2)n1	none
Cn1cnc2cc(NCc3ccccc3Cl)ccc21	CHX counter 39, Shiga toxin inh 105
O=C(COC(=O)C1=COCCO1)Nc1ccc(OC(F)F)cc1	CHX counter 38, Shiga toxin inh 53
Cc1ccc(OCCCn2c(=O)sc3ccccc32)cc1	CHX counter 24.2
